# Test system: CDK5
# Details: concentration: 1 μM, replicates: in singlicate; n = 1
# 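Note: KINOMEscan kinase panel screen.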
row,SMILES,%Inh [%]
1,O=C(O)C(F)(F)F.O=c1[nH]ccc2nc(N[C@@H]3CCNC3)nc(Nc3ccc4c(c3)S(=O)(=O)CC4)c12 [GSK2181306],76
2,Cn1cc(-c2cnc(N)c3c(-c4ccc5c(c4)CCN5C(=O)Cc4ccccc4)csc23)cn1 [GSK2593074],2
3,Cc1ccc(NC(=O)c2ccc(Cl)c(Cl)c2)cc1-c1ccc(C(=O)Nc2ccncc2)cc1 [GSK1398460],0

# Test system: CDK7
# Details: concentration: 1 μM, replicates: in singlicate; n = 1
row,SMILES,%Inh [%]
1,N#CC1(c2cccc(C(=O)Nc3cccc(Oc4ccc5nc(NC(=O)C6CC6)sc5n4)c3)c2)CC1,12
2,Cc1ccc(C)c(NC(=O)Nc2ccc(C)c(-c3ccc(C(=O)Nc4ccncc4)cc3)c2)c1 [GSK1398473],0
3,O=C(Nc1n[nH]c2nc(-c3ccccc3O)ccc12)C1CC1 [SB-711880],7
4,CCn1c(-c2nonc2N)nc2c(-c3ccccc3)ncc(OCCCN)c21.O=C(O)C(F)(F)F.O=C(O)C(F)(F)F [GSK260205],0
5,Cl.Cl.NC(CNC(=O)c1cc(Br)c(-c2ccnc3[nH]ccc23)s1)c1ccccc1 (stereo not shown) [GSK1322949],47
6,CCOc1nccc(-c2c(-c3ccc(F)cc3)ncn2C2CCNCC2)n1 [SB-249175],24
7,COc1cccc2c(-c3ccncc3)c(-c3ccc(F)cc3)nn12 [GW468513],0
8,CC(C)c1nc(-c2cccc(NS(=O)(=O)c3c(F)cccc3F)c2)c(-c2ccnc(Nc3ccc(N4CCOCC4)nc3)n2)s1.Cl [GSK1723980],62
9,O=C(Nc1n[nH]c2cc(-c3cccs3)ccc12)C1CC1 [SB-731284],48
10,Cc1ccc(NC(=O)c2cccc(N3CCCCC3)c2)cc1-c1ccc(C(=O)NCC2CC2)cc1 [GSK1917008],0
11,Cl.O=C(Nc1ccc(Oc2ccc3[nH]c(NC(=O)c4ccco4)nc3c2)cc1)Nc1cc(C(F)(F)F)ccc1F [GW683134],78
12,Cn1cc(-c2ccc3c(c2)CCN3C(=O)Cc2cc(F)cc(C(F)(F)F)c2)c2c(N)ncnc21 [GSK2635225],11
13,COc1cc(Nc2nccc(N3CCC(NS(=O)(=O)c4ccc(NC(C)=O)cc4)CC3)n2)cc(OC)c1OC [GSK1379825],0
14,O=C1NC(=O)C(c2ccccc2Cl)=C1Nc1cccc(Cl)c1 [SB-342409],42
15,Cc1cc(-c2ccnc(Nc3cccc(C#N)c3)n2)cc(C)c1O [GSK1440913],61
16,CC(C)NCC(Cc1ccccc1)NC(=O)c1cc(Br)c(-c2ccnc3[nH]ccc23)s1.Cl.Cl (stereo not shown) [GSK1383281],16
17,Nc1ncc(-c2ccc3nccc(-c4ccncc4)c3c2)cc1S(=O)(=O)N1CCCCC1 [GSK1693850],80
18,COc1cc(Nc2ccnc3cc(-c4ccncc4)ccc23)cc(OC)c1OC.Cl [GW494610],0
19,COC(=O)Nc1nc2ccc(Oc3ccc(NC(=O)Nc4cc(C(F)(F)F)ccc4F)cc3)cc2[nH]1.Cl [GW654607],97.4

row,SMILES,%Inh [%]
1,c1ccc(Oc2ccc(Nc3ccnc4cc(-c5ccc(CN6CCCCC6)o5)ccc34)cc2)nc1 [GW567143],45
2,COc1cccc(CC(=O)N2CCc3cc(-c4cn(C)c5ncnc(N)c45)ccc32)c1 [GSK2608899],4
3,COc1ccc(C)c(Nc2ccnc(Nc3ccc(-c4cnc[nH]4)cc3)n2)c1.Cl [GW784041],0
4,CCNC(=O)/C=C/c1n[nH]c2cc(Sc3ccccc3C(=O)NC)ccc12,23
5,Cl.N#CCc1ccc(Nc2nccc(Nc3ccc(Oc4ccccc4)cc3)n2)cc1 [GW639905],0
6,CC(=O)Nc1cn2nc(Oc3cccc(NC(=O)c4cccc(C(F)(F)F)c4)c3)ccc2n1,0
7,CCNc1nccc(-c2c(-c3ccc(F)cc3)ncn2C2CCN(C)CC2)n1,0
8,COC(=O)Nc1nc2cc(Oc3ccc(NC(=O)Nc4cccc(SC)c4)cc3)ccc2[nH]1.Cl [GW697999],54
9,Fc1cc(Cl)ccc1Nc1ccnc2cc(-c3ccc(CN4CCOCC4)o3)ccc12 [GW560109],0
10,NCCC(NC(=O)c1cc(Br)c(-c2ccnc3[nH]ccc23)s1)c1ccccc1.O=C(O)C(F)(F)F.O=C(O)C(F)(F)F (stereo not shown) [GSK1307810],47
11,Cc1ccc(O)cc1Nc1ccnc2cc(-c3ccc(CN4CCCCC4)o3)ccc12 [GW557777],0
12,CCn1cnc2c(NCc3ccccc3)ncnc21 [SKF-96418],0
13,CN(c1ccc(F)c(NC(=O)c2cccc(OC(C)(C)C#N)c2Cl)c1)c1ccc2nc(NC(=O)C3CC3)sc2n1,24
14,Cn1cc(-c2ccc3c(c2)CCN3C(=O)Cc2cc(F)cc(F)c2F)c2c(N)ncnc21 [GSK2634140],0
15,CN(C)c1ncnc2nc[nH]c12 [SKF-31736],0
16,O=C(O)C(F)(F)F.O=c1[nH]ccc2nc(N[C@@H]3CCNC3)nc(Nc3ccc4c(c3)S(=O)(=O)CC4)c12 [GSK2181306],85
17,Cn1cc(-c2cnc(N)c3c(-c4ccc5c(c4)CCN5C(=O)Cc4ccccc4)csc23)cn1 [GSK2593074],19
18,Cc1ccc(NC(=O)c2ccc(Cl)c(Cl)c2)cc1-c1ccc(C(=O)Nc2ccncc2)cc1 [GSK1398460],0

# Reference: PMC5540273 (PLoS ONE, 2017)
